Hits are enriched below; roughly 1.3% of the tested compounds scored in any of these assays.
PREPL inhibitor: human PREPL enzyme inhibition; Q4J6C6; recombinant PREPL, fluorescence polarization activity-based probe; inhibition, % at 5.96 µM; 320,000 compounds, 0.68% hits; in the data active means inhibition above about 43%;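 further: 0% = enzyme with DMSO and 100% = wells lacking enzyme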
Target sequence (Q4J6C6 whole entry, looked up): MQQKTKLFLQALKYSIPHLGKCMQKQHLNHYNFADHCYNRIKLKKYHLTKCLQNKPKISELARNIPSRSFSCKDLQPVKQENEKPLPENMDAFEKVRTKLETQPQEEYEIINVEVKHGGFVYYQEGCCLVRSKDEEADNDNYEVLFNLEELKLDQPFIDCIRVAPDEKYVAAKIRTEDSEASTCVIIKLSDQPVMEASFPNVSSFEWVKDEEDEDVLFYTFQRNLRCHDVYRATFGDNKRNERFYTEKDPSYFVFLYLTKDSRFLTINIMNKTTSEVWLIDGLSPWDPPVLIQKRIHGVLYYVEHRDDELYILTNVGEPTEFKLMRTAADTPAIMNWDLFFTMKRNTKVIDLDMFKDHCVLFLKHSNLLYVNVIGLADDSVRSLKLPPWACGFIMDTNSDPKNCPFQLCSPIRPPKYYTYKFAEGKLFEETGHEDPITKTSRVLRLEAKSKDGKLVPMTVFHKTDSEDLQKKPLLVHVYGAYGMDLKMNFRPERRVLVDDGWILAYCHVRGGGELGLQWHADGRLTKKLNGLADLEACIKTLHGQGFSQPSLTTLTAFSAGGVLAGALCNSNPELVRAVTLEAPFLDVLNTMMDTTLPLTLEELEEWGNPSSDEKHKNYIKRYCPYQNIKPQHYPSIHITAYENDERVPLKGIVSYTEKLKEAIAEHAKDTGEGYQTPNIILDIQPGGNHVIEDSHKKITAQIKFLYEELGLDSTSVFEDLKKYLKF
RAD52 anneal inh: inhibitors of human RAD52 DNA annealing; P43351; recombinant RAD52 DNA annealing, FRET fluorescence; inhibition, % at 18.7 µM; 360,000 compounds, 0.46% hits;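 active means every replicate showing at least 50% inhibition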
MIN6 prolif: MIN6 beta-cell proliferation induction; MIN6 cells proliferation, ATPlite luminescence, 48 h; cells starved in 0.2% serum; 100% = growth in 10% serum; proliferation, % at 10 µM; 330,000 compounds, 0.29% hits; AID 2380;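 active means compounds whose signal lies at least 3.5 SD above the mean of all wells on their plate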;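 further: 0% = DMSO-treated cells in low-serum medium and 100% = 10% serum control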
RAD54 branch: blocks human RAD54 Holliday junction branch migration | 360,000 compounds, 0.14% hits | AID 602329 | inhibition, % at 10.4 µM | FAM/BHQ fluorescence | Q92698;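 active means mean normalized replicate activity at least 40 and at least half of replicates scoring 40 or more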;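 further: 0% = median of neutral control wells and 100% = median of positive control wells; inhibitors cause a drop in the FAM fluorescence signal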
UBC13 polyUb: blocks human UBC13 polyubiquitin chain formation; 330,000 compounds, 0.47% hits; AID 485273; inhibition, % at 20 µM; TR-FRET; in the data active means inhibition above about 45%, passing the limit was not always enough
FID counter: displaces DNA intercalator in HCV helicase counter-screen; DNA fluorescent intercalator displacement, fluorescence; inhibition, % at 7.9 µM; 290,000 compounds, 0.17% hits; in the data active means inhibition above about 37%;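 further: 0% = vehicle and 100% = reference compound; higher means more ethidium bromide displaced from hairpin DNA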
Starred values were filed as active, the others as inactive; nt = not tested or not shown; ! = not confirmed by another sample.

SMILES	PREPL inhibitor	RAD52 anneal inh	MIN6 prolif	RAD54 branch	UBC13 polyUb	FID counter
CCCCCCOC(=O)C[N+](C)(C)CCOC1CC2CCC1(C)C2(C)C (stereo not given)	31	nt	-6	-5	54*	23
CC=Cc1ccc2n(c1=O)C[C@@H]1[C@@H](CO)[C@H](C(=O)NCc3ccccn3)[C@H]2N1CCC (mixture of isomers)	nt	96*	nt	-3	nt	nt
C[C@H](CO)N1C[C@H](C)[C@@H](CN(C)C(=O)Nc2ccc3c(c2)OCO3)Oc2ccc(NS(C)(=O)=O)cc2CC1=O	nt	1	nt	3	nt	nt
CC(C)(C)c1nnc(NC(=O)Nc2ccc(Cl)cc2)s1	12	-1	-3	nt	-4	-3
O=C(Nc1cc(F)ccc1F)N1[C@@H]2CNC[C@H]1C2c1ccc(-c2ccc(F)cc2)cc1 (stereo not given in full)	nt	58*!	nt	nt	nt	nt
O=C(N[C@H]1CC[C@@H](CCNS(=O)(=O)Cc2ccccc2)O[C@H]1CO)c1ccc2c(c1)OCO2	nt	-4	nt	-1	nt	nt
Cc1cc(C)c(C#N)c(SCc2ccccc2)n1	0	nt	-1	-1	2	-3
O=c1c2ccccc2nc2c3ccccc3c(NCCN3CCOCC3)nn12	-5	nt	-6	nt	-1	23
O=C(C[C@H]1CC[C@H]2[C@@H](COC[C@H](O)CN2S(=O)(=O)c2ccc(F)cc2)O1)NCC1CCCCC1	nt	66*	nt	2	nt	nt
CCC(=O)N(C)C[C@H]1Oc2ncc(Br)cc2C(=O)N([C@@H](C)CO)C[C@H]1C	nt	4	nt	2	nt	nt
COc1ccccc1-c1cn(CC[C@H]2CC[C@@H](NC(=O)c3ccccc3F)[C@@H](CO)O2)nn1	nt	-3	nt	-10	nt	nt
COc1cccc(C(=O)Nc2ccc3c(c2)C(=O)N(C)C[C@H](OC)[C@H](C)CN(C)[C@H](C)CO3)c1	nt	4	nt	4	nt	nt
Cn1cnc(S(=O)(=O)N2C[C@@H](O)COC[C@@H]3O[C@H](CC(=O)NCc4cc(F)cc(F)c4)CC[C@H]32)c1	nt	18	nt	1	nt	nt
O=C(CN1CCOCC1)N1CCCCN2[C@H](CO)[C@H](c3ccc(C#Cc4ccccc4F)cc3)[C@@H]2C1	nt	18	nt	-5	nt	nt
C[C@H](CO)N1C[C@H](C)[C@H](CN(C)S(=O)(=O)c2ccc(Cl)cc2)OCCCC[C@H](C)Oc2ccc(NC(=O)NC3CCCCC3)cc2C1=O	nt	6	nt	0	nt	nt
COc1ccc(NC(=O)N2CCCCN3[C@@H](CO)[C@@H](c4ccc(-c5ccccc5F)cc4)[C@@H]3C2)cc1	nt	65*	nt	20	nt	nt
CCS(=O)(=O)NCC[C@@H]1CC[C@H](NS(=O)(=O)c2cccc(Cl)c2)[C@H](CO)O1	nt	-12	nt	2	nt	nt
Nc1c(S(=O)(=O)c2cccc(Cl)c2)c2nc3ccccc3nc2n1/N=C/c1ccc(O)c(O)c1	65*	nt	-5	nt	-23	8
CCOc1cc(CNC2CCCC2)cc(Cl)c1OCc1ccccc1	-19	nt	-3	8	38	39*
COc1cccc(NC(=O)Nc2ccc3c(c2)C(=O)N(C)C[C@H](OC)[C@@H](C)CN(C)[C@@H](C)CO3)c1	nt	79*	nt	2	nt	nt
O=C(NC[C@@H]1CC[C@H]2[C@H](CN2Cc2cccc(Cl)c2)O1)C1CCC1	nt	2	nt	nt	nt	nt
CC(C)NC(=O)Nc1ccc2c(c1)C(=O)N([C@@H](C)CO)C[C@H](C)[C@@H](CN(C)CC1CCCCC1)OCCCC[C@H](C)O2	nt	4	nt	6	nt	nt
C/C=C/c1ccc(C2[C@H]3CNC[C@@H]2N3Cc2nccs2)cc1 (stereo not given in full)	nt	-6	nt	nt	nt	nt
COc1cccc(NC(=O)Nc2ccc3c(c2)C(=O)N(C)C[C@@H](OC)[C@@H](C)CN(CC2CC2)[C@@H](C)CO3)c1	nt	70*	nt	-12	nt	nt
Cc1[nH]c2ccccc2c1/C=N/Nc1ccccc1[N+](=O)[O-]	51*	-1	-6	nt	-107	15
O=C1O[C@@H](c2ccccc2)[C@@H](c2ccccc2)N2[C@@H](c3ccc(OCCO)cc3)[C@]3(C(=O)Nc4ccc(C#CCCO)cc43)[C@@H](C(=O)N3CCN(c4ncccn4)CC3)[C@H]12	nt	52*	nt	-1	nt	nt
COc1ccc(NC(=O)N2CCCCN3[C@H](CO)[C@@H](c4ccc(C5=CCCC5)cc4)[C@H]3C2)cc1	nt	65*	nt	-1	nt	nt
Cc1ccc(N2C(=S)NC3c4cc(Cl)ccc4OC2(C)C3C(=O)N(C)C)cc1 (stereo not given)	9	-3	10*	-2	0	-19
